Screens from PubChem BioAssay.
cytoskel mod = modifiers of cytoskeleton assembly; 0.18% of 91,000 active; inhibition, % at 2 µM; HUVEC TNFa F-actin phalloidin imaging, high content;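 active = inhibition above the batch mean plus 3 SD and confirmed as a hit by visual image inspection, cut at about 30% in these data, passing the limit was not always enough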
GALR2 ag = GALR2 (human) receptor agonism; activation, % (no concentration beside the values); 0.48% of 140,000 active; GALR2-expressing cells, agonist activation read-out; AID 803; in the data active = activation above about 5%, passing the limit was not always enough
S1P2 blocker = blocks the human S1P2 receptor | O95136 | inhibition, % at 5 µM | 0.21% of 97,000 active | cell-based S1P2 antagonist assay, inhibition at 5 uM; in the data active = inhibition above about 45%;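 note: CRE beta-lactamase reporter cells expressing human S1P2 stimulated with S1P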
Target sequence (O95136 whole entry, looked up): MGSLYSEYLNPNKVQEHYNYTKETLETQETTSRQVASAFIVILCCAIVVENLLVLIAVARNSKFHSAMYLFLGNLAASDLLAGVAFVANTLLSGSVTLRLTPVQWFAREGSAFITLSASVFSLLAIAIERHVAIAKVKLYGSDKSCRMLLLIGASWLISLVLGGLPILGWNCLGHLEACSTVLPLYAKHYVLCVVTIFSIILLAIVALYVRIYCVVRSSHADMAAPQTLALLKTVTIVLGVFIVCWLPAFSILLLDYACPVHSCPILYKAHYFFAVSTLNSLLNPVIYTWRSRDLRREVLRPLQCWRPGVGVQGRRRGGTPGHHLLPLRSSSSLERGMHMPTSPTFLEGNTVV
GALR2 antag = antagonists of human galanin receptor 2 (GALR2). GALR2-expressing cells, antagonist mode. inhibition, % at 4 µM. 0.39% of 140,000 active. AID 828; in the data active = inhibition above about 27%;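 note: cells stimulated with galanin 1-16 at roughly its EC80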
S1P2 agonist = agonists of human S1P2 receptor; S1P2-expressing cell line, agonist reporter read-out; activation, % at 4.5 µM; AID 729; 0.46% of 97,000 active; in the data active = activation above about 16%
A number is an active result; i = inactive; nt = no result shown. Hits are enriched below; roughly 1.3% of the tested compounds scored in any of these assays.

SMILES	cytoskel mod	GALR2 ag	S1P2 blocker	GALR2 antag	S1P2 agonist
CC1CC(C)CN(c2ccc(C(=O)NCc3ccc4c(c3)OCO4)cc2[N+](=O)[O-])C1 (stereo unspecified)	nt	i	nt	i	nt
Cc1ccc(OCC(=O)N/N=C/C=C/c2ccco2)cc1C	nt	i	nt	i	nt
Clc1ccc(C2=Nn3c(nnc3-c3n[nH]c4c3CCC4)SC2)cc1Cl	nt	5.2	i	i	i
COc1ccc2[nH]c(=O)c(CN(CCCN(C)C)C(=O)Nc3ccccc3)cc2c1	i	i	i	i	i
C=CCn1c(=N)c(C#N)cc2c(=O)n3ccccc3nc21	i	i	i	i	i
CCOC(=O)C1CCN(C(=O)c2cn(CCOC)c(=O)c3c2c2ccccc2n3C)CC1	39	i	i	i	i
CC(C)Oc1ccc(Br)cc1/C=N\NC(N)=S	nt	i	nt	i	nt
COc1cc(N2CCCC2)c(OC)cc1/C=c1/sc2nc3ccccc3n2c1=O	31	i	i	i	i
Cc1ccc(/C=C2\CCC3=C2OC(N)=C(C#N)C3c2ccc(C)cc2)cc1 (stereo unspecified)	i	12	i	i	17
CCN1C(=O)C(CC(=O)Nc2ccc(OC)cc2)N(Cc2ccc3c(c2)OCO3)C1=S (stereo unspecified)	nt	i	nt	i	nt
CC(C)OCC1CC(CC(=O)NC(=S)Nc2cccc([N+](=O)[O-])c2)C(=O)O1 (stereo unspecified)	i	i	i	i	47
CC1(C)CC(=O)C(C=Nc2ccc3cn[nH]c3c2)=C(O)C1	i	i	i	31	i
CNc1c([N+](=O)[O-])ncn1C	i	i	i	i	i
NC(=O)c1nn(-c2ccccc2)nc1NC(=O)Cn1nnc(-c2ccccc2)n1	nt	5.2	nt	i	nt
CCC(=O)c1cc2c(C)cc(=O)oc2c(C)c1O	i	i	i	i	119
O=C(NC(=O)c1cccc(OC(F)(F)C(F)F)c1)OC1CCS(=O)(=O)C1 (stereo unspecified)	nt	5.7	nt	i	nt
CC(C)(C)C1CCC(C(=O)OCC(=O)c2ccc[nH]2)CC1 (stereo unspecified)	nt	i	nt	i	nt
COc1cccc(C2SCC(=O)N2c2ccc(Br)cc2)c1OC (stereo unspecified)	nt	i	nt	i	nt
Cc1cccc(S(=O)(=O)Nc2nc3ccccc3nc2NCc2ccc3c(c2)OCO3)c1	nt	i	nt	i	nt
Cc1ccc(-n2[nH]c(C)c(CCC#N)c2=O)cc1	nt	i	nt	i	nt
COc1ccc(NC(=O)N(Cc2ccc3c(c2)OCO3)C2CC(=O)N(c3ccc(OC)cc3)C2=O)cc1 (stereo unspecified)	32	i	i	i	i
Cc1nc(CCNC(=O)Cc2ccc(Cl)cc2)cs1	i	i	i	i	34
O=C(N/N=C/c1cccc(OC(=O)c2ccco2)c1)c1ccc(F)cc1	nt	i	nt	i	nt
CCOC(=O)c1cnc(SCc2cccc(C)c2)nc1N	i	i	i	i	i
Cc1ccc(C)c(NC(=S)NC(NC(=O)N(C)C)C(Cl)(Cl)Cl)c1 (stereo unspecified)	i	i	i	i	i
SMILES	cytoskel mod	GALR2 ag	S1P2 blocker	GALR2 antag	S1P2 agonist
O=C(NNS(=O)(=O)c1ccc2ccccc2c1)c1cc(-c2ccccn2)nc2ccccc12	nt	i	nt	i	nt
CCOC(=O)CNC(=O)Nc1cc(C(C)(C)C)nn1-c1ccccc1	nt	i	nt	i	nt
COc1cc2c(cc1OC)C(c1ccc(-c3ccccc3Cl)o1)=NCC2	i	i	i	i	36.9
Cc1ccccc1-n1cnc2cc(NCc3cccs3)ccc21	i	i	i	i	i
CCOc1ccc(S(=O)(=O)Nc2ccccc2C(=O)NCC2CCCO2)cc1 (stereo unspecified)	i	i	i	i	i
Cc1ccc(-c2cc(-c3ccc(Cl)cc3)c(C#N)c(N)n2)o1	i	13	i	i	19
C=CCOC(=O)c1c(C)nc2cc3c(cc2c1C)OCO3	nt	i	nt	i	nt
CCOC(=O)C1=C(O)/C(=C/c2cc(OC)c(OC)c(OC)c2)SC1=Nc1ccc(OC)cc1	nt	i	i	i	37
CCOCCCNc1nc(=S)[nH]c2cc(OC)c(OC)cc12	i	i	i	i	449
Nc1ccc(Sc2ccccc2CC(=O)O)cc1	i	i	i	i	i
OC(COCCOc1ccc(Br)cc1)CN1CCCCC1 (stereo unspecified)	nt	i	nt	i	nt
CC(Cc1ccccc1)C(=O)NCc1ccncc1 (stereo unspecified)	nt	i	nt	i	nt
Cc1ccc(-c2nc(CSCC(=O)NCCCN3CCOCC3)c(C)o2)cc1	i	i	i	i	i
COCCNC(=O)CN1CCN(C(c2ccccc2)c2ccccc2)CC1	i	i	i	i	55
OCCn1c(CSc2nnc(-c3ccco3)n2-c2ccccc2)nc2ccc(Cl)cc21	i	i	i	i	34
Cc1ccc(OCCNC(=O)c2ccco2)cc1C	i	i	i	i	50
CCCCCCc1cc2cc(-c3nnc(-c4ccccc4O)o3)c(=O)oc2cc1O	nt	18	nt	i	nt
CS(=O)(=O)c1nc(-c2ccccc2)cc(C(F)(F)F)n1	nt	i	nt	54	nt
O=C(CSCCO)Nc1cccc2ccccc12	i	i	i	i	i
Cc1ccc2nc(/C(C#N)=C\c3cc(C)n(-c4cccc([N+](=O)[O-])c4)c3C)[nH]c2c1	i	i	i	i	17
COc1ccc(NC(=O)c2n[nH]c(=O)c3ccccc23)cc1S(=O)(=O)N1CCCCC1	nt	i	nt	i	nt
Cc1ccc(SCC(=O)Nc2ccc(N3CCN(C)CC3)c(F)c2)cc1	i	7.8	i	i	i
Cc1ccc(Nc2nc(N3CCN(C)CC3)nc(N)c2[N+](=O)[O-])cc1C	nt	i	nt	i	nt
O=C1CC(N(Cc2ccc3c(c2)OCO3)C(=O)Nc2ccc(F)cc2)C(=O)N1c1ccccc1 (stereo unspecified)	i	i	i	i	i
Cc1nn(Cc2ccccc2Cl)c(C)c1C(=O)NCCN1C(=O)S/C(=C\c2ccccc2)C1=O	nt	i	nt	i	nt
SMILES	cytoskel mod	GALR2 ag	S1P2 blocker	GALR2 antag	S1P2 agonist
CCc1cccc(CC)c1NC(=O)COn1nnc2ccc(C(F)(F)F)cc21	nt	i	nt	i	nt
COc1ccc(C(=O)OCCNC(=O)c2c(Cl)nc3ccccn23)cc1	i	i	i	i	21
COc1ccc(C(=O)NN(C)c2nc(-c3ccccc3)nnc2C(F)(F)F)cc1	i	i	i	i	i
CCOc1cc(C(=O)OCC(=O)c2c(C)[nH]c3ccccc23)ccc1OCC(=O)N1CCOCC1	50	i	i	i	i
CCN(CC)c1ccc2cc(S(=O)(=O)c3ccc(C)cc3)c(=O)oc2c1	nt	6.0	nt	i	nt
Cc1ccc(NC(=O)Cc2nn(C)c(=O)c3ccccc23)cc1F	i	i	67	i	i
CCN(CC)c1ccc2cc(C(=O)NNC(=O)c3ccc(S(=O)(=O)N4CCCCC4)cc3)c(=O)oc2c1	nt	i	nt	i	nt
C=CCn1c(N)c(-c2nc3ccccc3n2C)sc1=S	i	i	i	i	i
Cc1nc(CCNC(=O)Cc2ccc(F)cc2)cs1	i	i	i	i	i
CCc1nc(NCCC(C)C)c(C#N)c2c1CCCC2	i	i	i	i	i
O=Nc1c(O)n(Cc2ccc(Cl)c(Cl)c2)c2ccccc12	i	i	i	i	i
Cc1csc(NC(=O)CSc2nnc(-c3cccs3)n2C)n1	65	i	i	i	i
CC1(C)c2ccccc2N2CC(=O)NC21/C=C/c1ccco1 (stereo unspecified)	i	i	i	i	i
CCOC(=O)Cc1csc(NC(=S)NC(=O)C(C)(C)C)n1	nt	i	nt	i	nt
